# PubChem BioAssay (NCATS)
# Results filed as inconclusive are left out. Where a call stands in place of a potency, no number is given. Active and inactive are the calls of the source. Calls come from the whole dose curve; as a rule, active = well fitted cell-killing curve with a large enough effect; inconclusive = small, poorly fitted or top-dose-only effect; inactive = flat fitted curve, though single readings scatter.
# Assay: qHTS of pediatric cancer cell lines to identify multiple opportunities for drug repurposing: Primary screen for control Hh wild type fibroblast cells (AID 1347106); note: nearly all actives have a fitted effect of over 55% in size
# Conditions: Hh wild-type fibroblast viability, CellTiter-Glo luminescence, 48 h; series mostly up to 46 µM
# Text: Drug repurposing or repositioning has been offered as a strategy for drug development in oncology programs. This approach has special potential for childhood cancers and other rare or orphan diseases, where the expected return on new drug development has been a disincentive to pharmaceuticals.
# In this project we exploit the poly-pharmacology of drugs to discover new indications via phenotypic screening of a panel of 19 well-characterized cell lines derived from solid tumors seen in children and adolescents. The goal is to identify approved drugs with previously unrecognized anticancer properties that has the potential to reveal new mechanisms and biological processes involved in carcinogenesis or drug resistance. We employed a titration-based paradigm (quantitative high-throughput screening or qHTS), where all compounds were tested at multiple concentrations for their effect on cell viability. Concentration-response curves (CRCs) were derived directly from the primary screen, and both potency and efficacy values were used to identify compounds with robust bioactivity profiles. We screened the NIH Chemical Genomics Center (NCGC) Pharmaceutical Collection (NPC) and Mechanism Interrogation Plate (MIPE) small molecule collections of approved and investigational compounds against these cell lines; and measured metabolically active cells after 48 hours of compound treatment as a proxy for cell viability.
# Assay Submitter: Nathalia J. Martinez, National Center for Advancing Translational Sciences, National Institutes of Health, Rockville, MD, USA; email: natalia.martinez@nih.gov
# [1] Shen, M et al. Quantitative high-throughput phenotypic screening of pediatric cancer cell lines identifies multiple opportunities for drug repurposing. Oncotarget 2017 Dec 19;9(4):4758-4772. PMID 29435139.
# The cells were obtained from University of North Carolina (UNC), Pediatric Preclinical Testing Program (PPT), and Coriell Institute (CI).
# qHTS cell viability assay:
# Cells were assayed in growth media at a density of 500-1,000 cells/well. Five microliters of cells were dispensed into 1,536-well, white, solid-bottom, TC-treated plates (Greiner Bio One) using a multidrop dispenser and incubated at 37 degrees C, 5% CO2, under a humidified atmosphere for 5 hours. Twenty-three nanoliters of compounds and controls (neutral control DMSO or positive control bortezomib at final concentration of 2.3 µM) were subsequently transferred by Kalypsys pintool. For primary screens, the MIPE collection was tested at 11-point dilutions (final concentrations range from 0.78 nM to 46 µM) and the NPC collection at 8-point dilutions (final concentrations range from 0.59 nM to 46 µM). Compounds tested in follow-up screens were assayed at 11-point dilutions. Cells were incubated for 48 hours, followed by addition of 3 µL of CellTiter-Glo (Promega). After a 15 min incubation at room temperature, samples were analyzed for luminescence intensity using a ViewLux High-throughput CCD imager equipped with clear filters.
# Potency is the fitted concentration of half-maximal effect.
row,Compound,Potency
1,COc1ccc(-n2nc(C(N)=O)c3c2C(=O)N(c2ccc(N4CCCCC4=O)cc2)CC3)cc1,inactive
2,COc1ccc2c(c1)CC[C@@H](CN(C)CC(=O)O)[C@H]2c1ccccc1,inactive
3,COc1cc(C(=O)NS(=O)(=O)c2ccccc2C)ccc1Cc1cn(C)c2ccc(NC(=O)OC3CCCC3)cc12,inactive
4,CN(c1ncccc1CNc1nc(Nc2ccc3c(c2)CC(=O)N3)ncc1C(F)(F)F)S(C)(=O)=O,20.9 µM (active)
5,CC(C)Nc1cc(C(F)(F)F)cc2nc(NC(=O)c3cccnc3)nn12,inactive
6,CCc1cc2c(cc1N1CCC(N3CCOCC3)CC1)C(C)(C)c1[nH]c3cc(C#N)ccc3c1C2=O,inactive
7,CC=C1NC(=O)[C@H]2CSSCCC=C[C@H](CC(=O)N[C@H](C(C)C)C(=O)N2)OC(=O)[C@H](C(C)C)NC1=O,0.0526 µM (active)
8,CC1=C(CO)C(=O)O[C@@H]([C@@H](C)[C@H]2CC[C@H]3[C@@H]4C[C@H]5O[C@]56[C@@H](O)C=CC(=O)[C@]6(C)[C@@H]4CC[C@]23C)C1,inactive
9,CNC(=O)CN1CCC(Oc2cc3c(Nc4cccc(Cl)c4F)ncnc3cc2OC)CC1,inactive
10,c1nc2nc(Nc3ccc(N4CCOCC4)cc3)nc(NC3CCCCC3)c2[nH]1,inactive
11,COc1cc(=C2C=c3ccccc3=N2)[nH]c1=Cc1[nH]c(C)cc1C,10.5 µM (active)
12,CCCCCCCCCC(=O)N[C@@H](Cc1c[nH]c2ccccc12)C(=O)N[C@H](CC(N)=O)C(=O)N[C@@H](CC(=O)O)C(=O)N[C@@H]1C(=O)NCC(=O)N[C@@H](CCCN)C(=O)N[C@@H](CC(=O)O)C(=O)N[C@H](C)C(=O)N[C@@H](CC(=O)O)C(=O)NCC(=O)N[C@H](CO)C(=O)N[C@@H]([C@@H](C)CC(=O)O)C(=O)N[C@@H](CC(=O)c2ccccc2N)C(=O)O[C@@H]1C,inactive
13,Cc1ccc(CN2CCNCC2)cc1NC(=O)CNc1ccc(F)c(F)c1,inactive
14,CN1CCN(c2ccc3nc(-c4c(N)c5c(F)cccc5[nH]c4=O)[nH]c3c2)CC1,inactive
15,Nc1cccc(-c2cc3c(Oc4cccc(O)c4)ncnc3[nH]2)c1,inactive
16,COc1cc2c(NC3CCN(C(C)C)CC3)nc(C3CCCCC3)nc2cc1OCCCN1CCCC1,20.9 µM (active)
17,CCCn1c(=O)c2[nH]c(-c3cnn(Cc4cccc(C(F)(F)F)c4)c3)nc2n(CC)c1=O,inactive
18,CC(C)c1nn(-c2c(Cl)cccc2Cl)c2nc(Cc3ccc(OCCO)cc3)[nH]c(=O)c12,inactive
19,CC(O)C1C(=O)N2C(C(=O)O)=C(SC3CNC(C(=O)N(C)C)C3)C(C)C12 (stereo not given),inactive
20,CN(C1CCc2c(c3ccccc3n2CC(=O)O)C1)S(=O)(=O)c1ccc(F)cc1 (stereo not given),inactive

row,Compound,Potency
1,Cc1cc(Nc2nc(N[C@@H](C)c3ccc(F)cc3)c(C#N)cc2F)n[nH]1,14.8 µM (active)
2,CC(C)C[C@H](NC(=O)CNC(=O)c1cc(Cl)ccc1Cl)B(O)O,1.05 µM (active)
3,C[C@@H](Oc1cc(-c2cnn(C3CCNCC3)c2)cnc1N)c1c(Cl)ccc(F)c1Cl,inactive
4,COc1ccc2c(OCc3nnc4ccc(-c5ccccc5)nn34)ccnc2c1,inactive
5,COCCOc1ccc2c(c1)ncn2-c1ccc2cccc(N3CCC(N)CC3)c2n1,inactive
6,Nc1ccc(C(=O)c2cc3c(ccc4ccccc43)[nH]2)cc1,inactive
7,COc1cccc2c(NCc3ccccc3)nc(-n3c(N)nc4ccccc43)nc12,inactive
8,CC=CC1=C(C(=O)O)N2C(=O)[C@H](NC(=O)[C@H](N)c3ccc(O)cc3)[C@@H]2SC1,inactive
9,Nc1ccn([C@@H]2CS[C@H](CO)O2)c(=O)n1,inactive
10,CN1CCN(Cc2ccc(NC(=O)Nc3ccc(Oc4cc(NC(=O)C5CC5)ncn4)cc3)cc2C(F)(F)F)CC1,8.33 µM (active)
11,O=c1[nH]c(=O)n(C2CCCO2)cc1F (stereo not given),inactive
12,CCCCCN(CCC12CC3CC(CC(C3)C1)C2)C(=O)NCCCc1ccncc1,inactive
13,CS(=O)(=O)N1CCN(Cc2cc3nc(-c4cccc5[nH]ncc45)nc(N4CCOCC4)c3s2)CC1,inactive
14,CC[C@H](CO)Nc1nc(NCc2ccccc2)c2ncn(C(C)C)c2n1,inactive
15,CC(C)=CCCC(C)=CCCC(C)=CCSc1ccccc1C(=O)O,8.33 µM (active)
16,Cc1ccc(NC(=O)C2(c3ccc4c(c3)OC(F)(F)O4)CC2)nc1-c1cccc(C(=O)O)c1,11.8 µM (active)
17,Cc1c(Cn2c(C)nc3c(C(=O)O)cc(N4CCOCC4)cc32)cccc1C(F)(F)F,inactive
18,CCC[C@H](NC(=O)C(C#N)=Cc1cccc(Br)n1)c1ccccc1,inactive
19,C=C1C(=CC=C2CCC[C@]3(C)[C@@H]([C@H](C)C=C[C@H](C)C(C)C)CC[C@@H]23)C[C@@H](O)C[C@@H]1O,inactive
20,CC(=O)OCC(=O)[C@@]1(O)[C@H](C)C[C@H]2[C@@H]3C=C(C)C4=Cc5c(cnn5-c5ccccc5)C[C@]4(C)[C@@H]3[C@@H](O)C[C@@]21C,inactive
